Measurements as given in PubChem BioAssay AID1159580 (chemical genetic matrix, 2015).
Several values for one entry are separate records, joined by “and”; a condition that tells them apart may be missing. Equal entries are not always repeated. Screen size: about 5,500 compounds; about 2,000 (36%) were called active. Inconclusive results (about 18%) are left out. No stated cut-off is given here; in the data, active means normalized growth mostly below about 0.91 (no sharp cut-off); inconclusive means no clear call, values can overlap the other calls; inactive means mostly above about 0.92. Some of the results follow.

Assay: chemical genetic growth profiling, strain panel (AID 1159580);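 further: tested at 20 µM; growth read once vehicle control cultures reached saturation at 30 °C; 1 = growth at the plate median or of vehicle wells; lower values mean less growth of the strain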
Conditions: S. cerevisiae deletion strains, growth OD

Measured: normalized growth

COc1c(O)cc2c(c1O)[C@H]1O[C@H](CO)[C@@H](O)[C@H](O)[C@@H]1OC2=O
inactive: locus YAL021C, strain ccr4, active compounds read low 1.03 | locus YAL026C, strain drs2, active compounds read low 1.02 | locus YAL030W, strain snc1, active compounds read low 1.02 | locus YBL061C, strain skt5, active compounds read low 1.03 | locus YBR009C, strain hhf1, active compounds read low 1.02 | locus YBR021W, strain FUR4, active compounds read low 0.961 | locus YBR023C, strain chs3, active compounds read low 1.03 | locus YBR171W, strain sec66, active compounds read low 1.02 | locus YBR229C, strain ROT2, active compounds read low 0.993 | locus YBR231C, strain swc5, active compounds read low 1.02 | locus YBR279W, strain paf1, active compounds read low 1.02 | locus YCL011C, strain gbp2, active compounds read low 1.02 | locus YCL016C, strain dcc1, active compounds read low 1.04 | locus YCL029C, strain bik1, active compounds read low 0.998 | locus YCL061C, strain MRC1, active compounds read low 1.02 | locus YCL069W, strain vba3, active compounds read low 1.02 | locus YCR088W, strain abp1, active compounds read low 1.02 | locus YDL005C, strain med2, active compounds read low 1.03 | locus YDL035C, strain GPR1, active compounds read low 1.02 | locus YDL040C, strain nat1, active compounds read low 1.02 | locus YDL074C, strain BRE1, active compounds read low 0.992 | locus YDL101C, strain DUN1, active compounds read low 0.985 | locus YDL185W, strain tfp1, active compounds read low 1.02 | locus YDL192W, strain arf1, active compounds read low 0.983 | locus YDR001C, strain nth1, active compounds read low 1.02 | locus YDR069C, strain doa4, active compounds read low 1.03 | locus YDR101C, strain arx1, active compounds read low 1.01 | locus YDR137W, strain rgp1, active compounds read low 1.05 | locus YDR150W, strain NUM1, active compounds read low 0.98 | locus YDR159W, strain sac3, active compounds read low 1 | locus YDR162C, strain NBP2, active compounds read low 0.988 | locus YDR195W, strain ref2 1 | locus YDR297W, strain sur2, active compounds read low 1.02 | locus YDR318W, strain mcm21, active compounds read low 1.01 | locus YDR334W, strain swr1, active compounds read low 1.02 | locus YDR335W, strain msn5, active compounds read low 1.02 | locus YDR388W, active compounds read low 0.996 | locus YDR392W, strain spt3, active compounds read low 0.966 | locus YDR502C, strain sam2, active compounds read low 1 | locus YEL003W, strain gim4, active compounds read low 1.02 | locus YEL037C, strain rad23, active compounds read low 1.02 | locus YEL061C, strain CIN8 (second series), active compounds read low 1.02 | locus YEL061C, strain CIN8, active compounds read low 0.962 | locus YER015W, strain faa2, active compounds read low 1.01 | locus YER016W, strain bim1, active compounds read low 1.02 | locus YER110C, active compounds read low 1.01 | locus YER111C, strain swi4, active compounds read low 1.01 | locus YER155C, strain BEM2 (second series), active compounds read low 1 | locus YER155C, strain BEM2, active compounds read low 0.996 | locus YER167W, strain BCK2, active compounds read low 0.973 | locus YFR010W, strain ubp6, active compounds read low 1.02 | locus YGL078C, strain dbp3, active compounds read low 1.03 | locus YGL086W, strain mad1, active compounds read low 0.991 | locus YGL167C, strain pmr1, active compounds read low 1.02 | locus YGL173C, strain kem1, active compounds read low 1.01 | locus YGL227W, strain vid30, active compounds read low 1.02 | locus YGL240W, strain doc1, active compounds read low 1.01 | locus YGL248W, strain PDE1, active compounds read low 1 | locus YGL253W, strain hxk2, active compounds read low 1.02 | locus YGR135W, strain pre9, active compounds read low 0.995 | locus YGR252W, strain gcn5, active compounds read low 0.991 | locus YHR013C, strain ard1, active compounds read low 1.02 | locus YHR027C, strain rpn1, active compounds read low 1.01 | locus YHR030C, strain SLT2, active compounds read low 1.01 and 0.959 | locus YHR079C, strain IRE1 (second series), active compounds read low 1.01 | locus YHR079C, strain IRE1, active compounds read low 0.987 | locus YHR094C, strain hxt1, active compounds read low 0.996 | locus YHR129C, strain ARP1, active compounds read low 0.988 | locus YHR142W, strain chs7, active compounds read low 1.05 | locus YHR200W, strain rpn10, active compounds read low 1 | locus YIL066C, strain RNR3, active compounds read low 0.986 | locus YIL073C, strain SPO22, active compounds read low 1.05 | locus YIL125W, strain kgd1, active compounds read low 1.01 | locus YIR030C, strain dcg1, active compounds read low 1 | locus YJL092W, strain hpr5, active compounds read low 1.02 | locus YJL095W, strain BCK1 (second series), active compounds read low 1.03 | locus YJL095W, strain BCK1, active compounds read low 0.811 and 0.98 | locus YJL115W, strain asf1, active compounds read low 1.01 | locus YJL129C, strain trk1, active compounds read low 1.04 | locus YJL134W, strain LCB3, active compounds read low 0.998 | locus YJL154C, strain vps35, active compounds read low 1.01 | locus YJL164C, strain tpk1, active compounds read low 1.02 | locus YJL166W, strain qcr8, active compounds read low 1.03 | locus YJL168C, strain set2, active compounds read low 1 | locus YJL187C, strain SWE1 (second series), active compounds read low 0.969 | locus YJL187C, strain SWE1, active compounds read low 1.03 | locus YJR043C, strain POL32, active compounds read low 0.997 | locus YJR066W, strain TOR1, active compounds read low 0.934 | locus YJR075W, strain HOC1, active compounds read low 1
